{
  "source": "the supplement of paper PMC8728848",
  "binders": {"B1": {"name": "Angptl4 (Homo sapiens), Q9BY76 (protein)", "chain": "MSGAPTAGAALMLCAATAVLLSAQGGPVQSKSPRFASWDEMNVLAHGLLQLGQGLREHAERTRSQLSALERRLSACGSACQGTEGSTDLPLAPESRVDPEVLHSLQTQLKAQNSRIQQLFHKVAQQQRHLEKQHLRIQHLQSQFGLLDHKHLDHEVAKPARRKRLPEMAQPVDPAHNVSRLHRLPRDCQELFQVGERQSGLFEIQPQGSPPFLVNCKMTSDGGWTVIQRRHDGSVDFNRPWEAYKAGFGDPHGEFWLGLEKVHSITGDRNSRLAVQLRDWDGNAELLQFSVHLGGEDTAYSLQLTAPVAGQLGATTVPPSGLSVPFSTWDQDHDLRRDKNCAKSLSGGWWFGTCSHSNLNGQYFRSIPQQRQKLKKGIFWKTWRGRYYPLQATTMLIQPMAAEAAS"}, "B2": {"name": "Mcg Light Chain Dimer (Homo sapiens), Q6PIK1 (protein)", "chain": "MAGFPLLLTLLTHCAGSWGQSLLTQPPSVSGTPGQRVTISCSGSSSNIGINYVYWYQQIPGTAPKLLISTNDQRPSGVPDRFSGSKSGTSASLAIGGLRSEDEAHYYCAAWDDSMSGPGYAFGTGTKVTVLRQPKANPTVTLFPPSSEELQANKATLVCLISDFYPGAVTVAWKADGSPVKAGVETTKPSKQSNNKYAASSYLSLTPEQWKSHRSYSCQVTHEGSTVEKTVAPTECS"}},
  "experiment_in_all_cases": "glycan array binding signal (z-score within array); higher = stronger binding",
  "details_in_all_cases": "glycan notation: IUPAC condensed, linker removed",
  "key": {"[1]": {"target": "Fuc(a1-2)Gal(b1-3)GalNAc(b1-3)Gal", "outline": "(§1)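 The Consortium for Functional Glycomics database supplied 3228 glycan arrays, of which those lacking an available protein sequence were dropped. The binding signal, a within-array Z-score, was averaged across arrays of the same protein sequence and across linkers. Negative scores can be read as non-binding.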"}, "[2]": {"target": "Fuc(a1-2)Gal(b1-4)GlcNAc(b1-3)Gal(b1-4)GlcNAc(b1-3)Gal(b1-4)GlcNAc", "outline": "as §1"}, "[3]": {"target": "Fuc(a1-2)Gal6S(b1-4)Glc", "outline": "as §1"}, "[4]": {"target": "Fuc(a1-2)[Gal(a1-3)]Gal(b1-4)GlcNAc", "outline": "as §1"}, "[5]": {"target": "Fuc(a1-3)GlcNAc", "outline": "as §1"}, "[6]": {"target": "Fuc(a1-3)[Gal(b1-4)]GlcNAc6S", "outline": "as §1"}, "[7]": {"target": "Gal(a1-3)Gal(b1-4)[Fuc(a1-3)]GlcNAc", "outline": "as §1"}, "[8]": {"target": "Gal(b1-3)Gal", "outline": "as §1"}, "[9]": {"target": "Gal(b1-3)[Fuc(a1-4)]GlcNAc(b1-3)Gal(b1-4)[Fuc(a1-3)]GlcNAc", "outline": "as §1"}, "[10]": {"target": "Gal(b1-3)[GlcNAc(b1-6)]GalNAc", "outline": "as §1"}, "[11]": {"target": "Gal(b1-4)GlcNAc(b1-3)Gal(b1-4)Glc", "outline": "as §1"}, "[12]": {"target": "Gal(b1-4)GlcNAc(b1-3)Gal(b1-4)[Fuc(a1-3)]GlcNAc(b1-3)Gal(b1-4)[Fuc(a1-3)]GlcNAc", "outline": "as §1"}, "[13]": {"target": "Gal(b1-4)GlcNAc(b1-3)[GlcNAc(b1-6)]Gal(b1-4)GlcNAc", "outline": "as §1"}, "[14]": {"target": "Gal3S(b1-4)Glc", "outline": "as §1"}, "[15]": {"target": "GalNAc(b1-3)Gal", "outline": "as §1"}, "[16]": {"target": "GalNAc(b1-4)GlcNAc", "outline": "as §1"}, "[17]": {"target": "Kdn(a2-3)Gal(b1-3)GlcNAc", "outline": "as §1"}, "[18]": {"target": "Man(a1-3)[Man(a1-6)]Man(a1-6)[Man(a1-2)Man(a1-3)]Man(b1-4)GlcNAc(b1-4)GlcNAc", "outline": "as §1"}, "[19]": {"target": "Neu5Ac(a2-3)Gal(b1-3)GlcNAc6S", "outline": "as §1"}, "[20]": {"target": "Neu5Ac(a2-3)Gal(b1-3)[Fuc(a1-4)]GlcNAc", "outline": "as §1"}, "[21]": {"target": "Neu5Ac(a2-3)Gal(b1-4)GlcNAc(b1-3)Gal(b1-3)GlcNAc", "outline": "as §1"}, "[22]": {"target": "Neu5Ac(a2-3)Gal6S(b1-4)[Fuc(a1-3)]GlcNAc", "outline": "as §1"}, "[23]": {"target": "Neu5Ac(a2-3)GalNAc", "outline": "as §1"}, "[24]": {"target": "Neu5Ac(a2-6)Gal(b1-4)GlcNAc(b1-2)Man(a1-6)[Gal(b1-4)GlcNAc(b1-2)Man(a1-3)]Man(b1-4)GlcNAc(b1-4)GlcNAc", "outline": "as §1"}, "[25]": {"target": "Neu5Ac(a2-6)Gal(b1-4)GlcNAc(b1-3)Gal(b1-4)[Fuc(a1-3)]GlcNAc(b1-3)Gal(b1-4)[Fuc(a1-3)]GlcNAc", "outline": "as §1"}, "[26]": {"target": "Neu5Ac(a2-8)Neu5Ac(a2-8)Neu5Ac", "outline": "as §1"}, "[27]": {"target": "Fuc(a1-2)[Gal(a1-3)]Gal(b1-4)Glc", "outline": "as §1"}, "[28]": {"target": "Fuc(a1-2)[GalNAc(b1-3)]Gal", "outline": "as §1"}, "[29]": {"target": "Fuc(a1-3)[Gal3S(b1-4)]GlcNAc6S", "outline": "as §1"}, "[30]": {"target": "Gal(a1-3)Gal(b1-4)Glc", "outline": "as §1"}, "[31]": {"target": "Gal(b1-4)Glc6S", "outline": "as §1"}, "[32]": {"target": "Gal(b1-4)GlcNAc(b1-3)Gal(b1-4)GlcNAc", "outline": "as §1"}, "[33]": {"target": "Gal3S(b1-4)[Fuc(a1-3)]Glc", "outline": "as §1"}, "[34]": {"target": "Gal3S4S(b1-4)GlcNAc", "outline": "as §1"}, "[35]": {"target": "Gal3S6S(b1-4)GlcNAc6S", "outline": "as §1"}, "[36]": {"target": "Gal6S(b1-4)GlcNAc6S", "outline": "as §1"}, "[37]": {"target": "Man(a1-3)[Man(a1-6)]Man", "outline": "as §1"}, "[38]": {"target": "Man(a1-3)[Man(a1-6)]Man(b1-4)GlcNAc(b1-4)GlcNAc", "outline": "as §1"}, "[39]": {"target": "Neu5Ac(a2-3)Gal(b1-3)GalNAc6S", "outline": "as §1"}, "[40]": {"target": "Neu5Ac(a2-3)Gal(b1-4)GlcNAc6S", "outline": "as §1"}, "[41]": {"target": "Neu5Ac(b2-6)Gal(b1-4)GlcNAc", "outline": "as §1"}, "[42]": {"target": "Neu5Gc(a2-3)Gal(b1-4)[Fuc(a1-3)]GlcNAc", "outline": "as §1"}, "[43]": {"target": "Neu5Gc(a2-6)Gal(b1-4)GlcNAc", "outline": "as §1"}},
  "note": "Many of the other results were omitted from the sample, so the strongest signals are more common in it than they were.",
  "data": [
    {"binder": "B1", "values": [
      {"measurement": "glycan array binding signal (z-score)", "setting": "[1]", "result": 5.26},
      {"measurement": "glycan array binding signal (z-score)", "setting": "[2]", "result": 0.616},
      {"measurement": "glycan array binding signal (z-score)", "setting": "[3]", "result": -0.253},
      {"measurement": "glycan array binding signal (z-score)", "setting": "[4]", "result": 0.087},
      {"measurement": "glycan array binding signal (z-score)", "setting": "[5]", "result": -0.446},
      {"measurement": "glycan array binding signal (z-score)", "setting": "[6]", "result": -0.527},
      {"measurement": "glycan array binding signal (z-score)", "setting": "[7]", "result": -0.522},
      {"measurement": "glycan array binding signal (z-score)", "setting": "[8]", "result": 0.531},
      {"measurement": "glycan array binding signal (z-score)", "setting": "[9]", "result": -0.192},
      {"measurement": "glycan array binding signal (z-score)", "setting": "[10]", "result": -0.215},
      {"measurement": "glycan array binding signal (z-score)", "setting": "[11]", "result": -0.407},
      {"measurement": "glycan array binding signal (z-score)", "setting": "[12]", "result": 3.98},
      {"measurement": "glycan array binding signal (z-score)", "setting": "[13]", "result": -0.27},
      {"measurement": "glycan array binding signal (z-score)", "setting": "[14]", "result": -0.052},
      {"measurement": "glycan array binding signal (z-score)", "setting": "[15]", "result": -0.523},
      {"measurement": "glycan array binding signal (z-score)", "setting": "[16]", "result": -0.398},
      {"measurement": "glycan array binding signal (z-score)", "setting": "[17]", "result": 0.691},
      {"measurement": "glycan array binding signal (z-score)", "setting": "[18]", "result": 5.32},
      {"measurement": "glycan array binding signal (z-score)", "setting": "[19]", "result": 7.07},
      {"measurement": "glycan array binding signal (z-score)", "setting": "[20]", "result": -0.272},
      {"measurement": "glycan array binding signal (z-score)", "setting": "[21]", "result": -0.262},
      {"measurement": "glycan array binding signal (z-score)", "setting": "[22]", "result": -0.53},
      {"measurement": "glycan array binding signal (z-score)", "setting": "[23]", "result": -0.954},
      {"measurement": "glycan array binding signal (z-score)", "setting": "[24]", "result": 4.1},
      {"measurement": "glycan array binding signal (z-score)", "setting": "[25]", "result": 0.162},
      {"measurement": "glycan array binding signal (z-score)", "setting": "[26]", "result": -0.016}
    ]},
    {"binder": "B2", "values": [
      {"measurement": "glycan array binding signal (z-score)", "setting": "[1]", "result": -0.611},
      {"measurement": "glycan array binding signal (z-score)", "setting": "[27]", "result": -1.02},
      {"measurement": "glycan array binding signal (z-score)", "setting": "[28]", "result": 0.344},
      {"measurement": "glycan array binding signal (z-score)", "setting": "[29]", "result": 4.13},
      {"measurement": "glycan array binding signal (z-score)", "setting": "[30]", "result": -1.04},
      {"measurement": "glycan array binding signal (z-score)", "setting": "[7]", "result": 0.315},
      {"measurement": "glycan array binding signal (z-score)", "setting": "[10]", "result": -0.568},
      {"measurement": "glycan array binding signal (z-score)", "setting": "[31]", "result": 0.905},
      {"measurement": "glycan array binding signal (z-score)", "setting": "[32]", "result": -0.321},
      {"measurement": "glycan array binding signal (z-score)", "setting": "[33]", "result": -0.54},
      {"measurement": "glycan array binding signal (z-score)", "setting": "[34]", "result": 3.63},
      {"measurement": "glycan array binding signal (z-score)", "setting": "[35]", "result": 5.67},
      {"measurement": "glycan array binding signal (z-score)", "setting": "[36]", "result": 0.505},
      {"measurement": "glycan array binding signal (z-score)", "setting": "[37]", "result": -1.04},
      {"measurement": "glycan array binding signal (z-score)", "setting": "[38]", "result": -0.305},
      {"measurement": "glycan array binding signal (z-score)", "setting": "[39]", "result": 2.88},
      {"measurement": "glycan array binding signal (z-score)", "setting": "[19]", "result": 1.73},
      {"measurement": "glycan array binding signal (z-score)", "setting": "[40]", "result": 2.96},
      {"measurement": "glycan array binding signal (z-score)", "setting": "[41]", "result": -0.955},
      {"measurement": "glycan array binding signal (z-score)", "setting": "[42]", "result": 1.2},
      {"measurement": "glycan array binding signal (z-score)", "setting": "[43]", "result": 0.325}
    ]}
  ]
}
